Hit rate of the full screen: of about 48,000 compounds, about 13,000 (27%) showed an effect of 50% or more. The list shows a part of the results.
tested on: Wolbachia pipientis; assay: Anti-Wolbachia Cell-Based Screen; format: functional; parameters: scale not given: in the data most compounds retested in dose-response had high values; settings: 5 µM

| SMILES | Percent Effect |
| --- | --- |
| CCOc1cccc(COC(=O)c2cc(C)on2)n1 | 106.6% |
| CC(C)c1cc2c(O)nc(CSCC(=O)O)nc2s1 | 30.38% |
| Cc1ccc(OCC(C)NS(=O)(=O)N(C)C)cc1 (configuration not stated) | -6.618% |
| O=C(c1ccc2c(c1)CCCC2)N1CCn2ncnc2C1 | 90.14% |
| Cc1cnn(CC2CCCCN2C(=O)c2ccc(C#N)c(C)n2)c1 (configuration not stated) | 2.901% |
| Cc1cnc(-c2nc(O)c3c(n2)CN(C(=O)C2CCOC2)CC3)cn1 (configuration not stated) | 177.2% |
| Cc1nnc(CN2C[C@H](NC(=O)CC3CCCC3)[C@@H](C3CC3)C2)s1 | -5.316% |
| O=C(NCc1nnc2n1CCCC2)N(Cc1ccccc1F)C1CC1 | -10.57% |
| CCS(=O)(=O)NC(C(=O)NC)c1ccc(F)c(F)c1 (configuration not stated) | -1.609% |
| CC(C)c1cc(N2CCC(NS(C)(=O)=O)C2)nc(C(C)C)n1 (configuration not stated) | 107.7% |
| Cc1cnc(CN(C)C2CCN(CCc3ccccn3)CC2)cn1 | 10.61% |
| COc1ccc(OC)c(-n2c(COC(C)C)n[nH]c2=O)c1 | -3.997% |
| Cc1ccc(CN2CC[C@H]3C(=O)N(Cc4cccnc4)CCO[C@H]3C2)o1.O=C(O)C(F)(F)F.O=C(O)C(F)(F)F | -24.56% |
| CCC(C)CNc1ccc2oc(COC)nc2c1 (configuration not stated) | -9.605% |
| CSCC[C@@H](CO)n1ccnc1-c1ccncc1 | -26.42% |
| CCOc1ccc(NC(=O)N2CCOC(C(N)=O)C2)cc1C (configuration not stated) | 95.69% |
| COCc1nnc(NC(=O)CN2C(=O)c3ccccc3NC2C(C)C)s1 (configuration not stated) | 107.7% |
| CC(C)c1nccn1CCCNC(=O)c1ccc(-c2cccnc2)nc1 | 8.791% |
| O=C(C1SCCc2sccc21)N1CCN(CC(F)F)CC1 (configuration not stated) | 2.68% |
| N[C@@H]1CC[C@H](C(=O)NCCc2nc(-c3ccccc3)cs2)C1 | 11.72% |
| COc1cc(C)cc(C(C(=O)O)N(C)Cc2ccon2)c1OC (configuration not stated) | -2.337% |
| O=C(NCCCN1CCOCC1)c1ccn(-c2ccc3ccccn23)n1.O=C(O)C(F)(F)F | -6.828% |
| Cc1nn(C)c(N2CCOCC2)c1CNCc1nccs1 | -7.203% |
| Cc1cc(C)n(C2CN(C(=O)Cn3c(C)cc(=O)c4ccccc43)C2)n1 | 17.29% |
| COc1ccc(F)c(F)c1CN1CCN(CC(C)C)C(=O)C1C (configuration not stated) | 1.65% |
| COCCN1CCCN(C(=O)c2scnc2C)CC1 | 111.8% |

| SMILES | Percent Effect |
| --- | --- |
| CNS(=O)(=O)c1csc(C(=O)N(C)Cc2sccc2C)c1 | 1.133% |
| Cc1cccc(S(=O)(=O)N2CSCC2C(=O)NC(C)(C)C)c1 (configuration not stated) | -10.25% |
| Cc1cc(C2CCCN2C(=O)NCc2cccc(F)c2)on1 (configuration not stated) | -2.715% |
| CC(=O)N1CCCC1c1cccc(NCc2ccccc2F)n1 (configuration not stated) | 111.2% |
| COCCN(Cc1ccoc1)C(=O)c1c(F)cccc1Cl | -1.026% |
| CN1CCC(Oc2ccc(NC(=O)c3ccccc3)cc2)CC1 | 6.259% |
| CCOC(=O)NC(CNC(=O)c1cccnc1SC)CC(C)C (configuration not stated) | -1.757% |
| O=C(C1CCCO1)N1CCCn2c(nnc2Cn2ccnc2)C1.O=C(O)C(F)(F)F (configuration not stated) | -15.24% |
| Cc1noc([C@@H]2C[C@H](NS(=O)(=O)Cc3ccccc3)CN2C)n1 | -2.99% |
| CN(Cc1ccon1)c1nc(-c2ccccn2)nc2c1CCNCC2 | -7.259% |
| CN(C(=O)c1ccc(C2CCCO2)s1)C1CCS(=O)(=O)CC1 (configuration not stated) | 4.966% |
| CCCNc1ccc(C(=O)NCCc2cccc(OC)c2)cn1 | 121.7% |
| Cc1c[nH]nc1C1CCCCN1C(=O)CNS(C)(=O)=O (configuration not stated) | 91.22% |
| O=C(c1ccccc1F)N(CCCO)S(=O)(=O)c1cccs1 | 2.629% |
| CCc1nc2n(n1)CC(NCc1cc(OC)c3c(c1)OCCO3)CC2 (configuration not stated) | 96.75% |
| O=C(Nc1cc(CSCCO)ccn1)c1ccc(Cl)o1 | -51% |
| O=C(NCc1cc[nH]n1)N1CCN(c2ccccc2Cl)CC1 | 14.41% |
| Cc1nccnc1N1Cc2cnn(Cc3ccc(F)cc3)c2C1 | 9.58% |
| Cn1cc(CN2CCc3ncn(C)c3C2COCc2ccccc2)cn1 (configuration not stated) | 0.114% |
| CCOc1ccc(CN2CCN(CCOC)[C@@H]3CS(=O)(=O)C[C@@H]32)cc1 | -4.58% |
| CC1(C)CNC(=O)c2nc(C3CCCN(S(C)(=O)=O)C3)[nH]c2C1 (configuration not stated) | -1.918% |
| Cc1ccc(S(=O)(=O)Nc2ccc(-n3nnn(C)c3=O)cc2)cc1 | 8.508% |
| CCc1noc(CNc2c(F)cccc2-n2cccn2)n1 | -15.19% |
| COCC(=O)N1CCC(c2cccc(Cc3ccc(F)cc3)n2)CC1 | -12.66% |
| O=C(CCOc1ccccc1)N1CCC(Nc2cccnn2)CC1 | -3.199% |
| Cn1ccnc1CN(Cc1ccccn1)Cc1ccccc1Cl.O=C(O)CC(O)(CC(=O)O)C(=O)O | 93.9% |

| SMILES | Percent Effect |
| --- | --- |
| Cc1cnc(N(C)CCCc2cnn(C)c2)nc1N(C)C | 116.9% |
| C=C(C)CNc1nc(CS(=O)(=O)c2ccccc2)cs1 | -10.96% |
| N#Cc1c(Cl)nsc1NCc1ccc(N2CCCC(C(N)=O)C2)cc1 (configuration not stated) | 6.894% |
| CNS(=O)(=O)c1cccc(C(C)NCc2ccncc2)c1 (configuration not stated) | -20.6% |
| Cc1cc(=O)n2nc(Oc3ccc(C#N)cc3Cl)sc2n1 | 80.29% |
| Cc1[nH]nc2ncc(C(=O)N3CCN(CC(O)C(C)(C)C)CC3)cc12 (configuration not stated) | -16.51% |
| Cn1ccnc1COc1ccc(NC(=O)C2CCCO2)cc1 (configuration not stated) | -13.75% |
| O=C(Cc1csc(-c2ccccc2F)n1)NCc1cccc(C(=O)O)c1 | 94.98% |
| CCC(CN1CCCC1)NC(=O)C1(c2cccc(F)c2)CC1.O=C(O)CC(O)(CC(=O)O)C(=O)O (configuration not stated) | 113.9% |
| Cc1nc(C)n(C2CCCN(C(=O)c3ccc(F)cc3F)C2)n1 (configuration not stated) | 4.826% |
| Nc1cc(CCC2CN(Cc3ccc4cc[nH]c4c3)CCO2)ccn1 (configuration not stated) | 120% |
| CCc1cnc(N2C[C@H]3CN(Cc4ccc(OC)cc4)C(=O)[C@H]3C2)nc1 | -6.562% |
| O=C(COC1CCCCC1)Nc1ccn(CCc2ccncc2)n1 | -1.367% |
| c1cn2c(n1)CNCC(COCC1CC1)C2 (configuration not stated) | -6.113% |
| CS(=O)(=O)NCC1CCCN(c2ccc(C(F)(F)F)cn2)C1 (configuration not stated) | 7.899% |
| Cc1ccc(-c2nc(CN3CCc4nn(C)c(=O)cc4C3)no2)cc1 | -3.521% |
| O=S1(=O)NC(c2ccnc(N3CCOCC3)n2)=Nc2ccccc21 | 140.3% |
| COCCN(Cc1nccs1)c1nc2c(s1)c(C)nn2C | -7.769% |
| CN(C)c1nc(NCc2cccnc2N)ncc1F | 20.84% |
| CCOc1ccccc1N1CCN(CC2(O)CCCNC2)CC1 (configuration not stated) | -13.46% |
| O=C(Cc1cccs1)N1CCC2(CCCN(CC3CCOCC3)C2)C1 (configuration not stated) | -3.748% |
| Cc1cc(C(=O)N2C[C@@H](CN3CCOCC3)C[C@H](CO)C2)nc(C)n1 | -2.252% |
| Cc1cc(C)c2c(N3CCC(C(=O)N4CCCC4)CC3)ncnc2n1 | 96.05% |
| O=C(C1CCC1)N1CCC(C2CCN(Cc3ccc(Cl)cc3)C2)CC1 (configuration not stated) | 11.03% |
| CO[C@@H]1CCN(Cc2c(C)noc2C)[C@@H]2CN(Cc3cccnc3)C[C@@H]21.O=C(O)C(F)(F)F.O=C(O)C(F)(F)F.O=C(O)C(F)(F)F | 82.84% |
| CN(C)CCNC(=O)Cc1cccc(I)c1 | 13.6% |

| SMILES | Percent Effect |
| --- | --- |
| CCOC(=O)[C@]12CCCN(Cc3nccs3)C[C@H]1CN(CCN(C)C)C2.O=C(O)C(F)(F)F.O=C(O)C(F)(F)F.O=C(O)C(F)(F)F | 8.148% |
| CCCn1nnnc1CSc1nccn1C | 1.571% |
| Cc1ncc2c(n1)CN(Cc1cn3ccsc3n1)CC2 | -12.96% |
| CCOc1ccc(C(=O)N2C[C@H]3CC[C@@H]2CN(C(=O)C2CCC2)C3)cc1 | -22.33% |
| CN(C)CCOCc1cncc2c1CCN(C(=O)c1cscn1)C2 | 84.03% |
| COCCN1CCC2(CC1)CC(c1cccnc1)C(=O)N2C (configuration not stated) | 119.4% |
| Cn1cc(NC(=O)NCc2ccoc2)ccc1=O | 13.17% |
| CC(NC(=O)CSCC#N)c1cccc(NC(=O)c2ccccc2)c1 (configuration not stated) | 1.227% |
| COc1ccccc1CN1CCN(CCN2CCOC2=O)CC1 | -7.896% |
| CCn1ccnc1S(=O)(=O)Cc1ccc(C(N)=O)cc1 | -8.81% |
| CCn1cc(CN2CCCn3nc(CNC(=O)N(C)C)cc3C2)cn1 | 15.22% |
| COc1ccc(CN(Cc2nc(C)no2)C2CCCCC2)cc1OC | 113.8% |
| Cc1n[nH]c(C)c1CC(=O)N1CC[C@@](C)(O)[C@@H](Cc2ccccc2)C1 | -1.869% |
| Cc1cc(NC(=O)CCCn2ccnc2C)nc(C(C)C)n1 | -7.681% |
| COc1ccc(F)cc1CSCC(=O)N(C)C1CC1 | -12.98% |
| CC(C(=O)N1CCN(C(=O)c2ccc(F)cc2F)CC1)n1ccnc1 (configuration not stated) | -6.751% |
| COCc1nc(CNC2CCC3(CCNCC3)CC2)no1 | -7.512% |
| CCCOC(C)Cn1ccc2[nH]c(=O)c(C#N)cc2c1=O (configuration not stated) | -62.19% |
| Cc1cc(CN(C)C(=O)NCC2CCS(=O)(=O)C2)no1 (configuration not stated) | -10.09% |
| O=C(NCc1csc(Br)c1)c1cnccn1 | 122.2% |
| CCc1nc2ccccc2c(=O)n1CC1(O)CCN(C(=O)C(C)C)CC1 | 101.9% |
| CC(C)c1nc(/C=C/c2cnn(-c3ccccc3)c2)ncc1C(=O)O | -2.711% |
| COc1ccc(CC(=O)N2CC[C@@H](OC)[C@@H]2Cc2cccnc2)cc1.O=C(O)C(F)(F)F | 135% |
| Cc1occc1CNC(=O)Nc1ccc2nc(N3CCOCC3)oc2c1 | -9.739% |
